Here are results for eight molecules from PubChem BioAssay (Tox21).

Values without a mark were called inactive. Inconclusive results are not listed. Calls of active or inactive are those of the source. Unless noted, calls come from the whole dose curve; as a rule, active = well fitted curve in the direction sought with a large enough effect in the repeat runs; inconclusive = weak or mixed curves; inactive = no such curve, though single readings can be large; an effect the other way counts as inactive or inconclusive.

Test [1] concerns the target Thyrotropin-releasing hormone receptor (Homo sapiens) (UniProt P34981). Kind of test: qHTS assay to identify small molecule agonists of the thyrotropin-releasing hormone receptor (TRHR) signaling pathway (AID 1346891; calls by dose curve;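 note: HEK293 cells expressing TRHR with calcium dye readout; series mostly up to about 58 µM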). Summed up: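 Kinetic fluorescence (3 min, 1 s intervals) reported intracellular calcium after compound transfer onto TRHR-Hek293 cells pre-loaded with dye for 2 h at 37 °C.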
In general terms: qHTS replaces the single test concentration by a dilution series.

Test [2] in a line: Human pregnane X receptor (PXR) small molecule agonists, qHTS cell viability counter screen (AID 1346977). Note: nearly all actives have a fitted effect of over 50% in size. In outline:
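HepG2 cells stably carrying the PXR-Luc reporter are cultured with 5% charcoal-stripped FBS and treated with compounds for 24hr. CellTiter-Fluor is added at 23hr and fluorescence is read after 1hr.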

Test [3] can be described thus: Caspase-3/7 induction in HepG2 cells by small molecules, qHTS assay (AID 1346978). Note: nearly all actives have a fitted effect of over 15% in size. Summed up:
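Wild-type HepG2 cells, 2,000/well, settled 5 hr at 37 C and 5% CO2, then compound-treated for 17 hr; caspase-3/7 activity read by luminescent Caspase-Glo 3/7 after 30 min at room temperature.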

Test [4] can be described thus: Caspase-3/7 induction in CHO-K1 cells by small molecules, qHTS cell viability counter screen (AID 1346979). Note: nearly all actives have a fitted effect of over 35% in size. Summed up: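 Seeding: 1,500 CHO-K1 cells/well. Rest: 5hr, 37C. Treatment: compounds in DMSO, 16hr. Read: CellTiter-Fluor, 1hr, fluorescence.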
Test [5] in a line: Caspase-3/7 induction in CHO-K1 cells by small molecules, qHTS assay (AID 1346980). Note: nearly all actives have a fitted effect of over 15% in size. Summed up: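 Wild-type CHO-K1 cells exposed to compounds for 17hr at 37 C, 5% CO2. Caspase-3/7 activity then measured by Caspase-Glo 3/7 luminescence after 30min at room temperature.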
Test [6] is described as follows: Caspase-3/7 induction in HepG2 cells by small molecules, qHTS cell viability counter screen (AID 1346981). Note: series mostly up to about 92 µM; nearly all actives have a fitted effect of over 30% in size. Summed up:
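Wild-type HepG2 cells (2,000/well) were allowed to settle for 5 hr at 37 C, 5% CO2, then dosed with compounds in DMSO by pin transfer. After 16 hr at 37 C, CellTiter-Fluor was added and fluorescence read 1 hr later.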

For test [7], the target named is Nuclear receptor subfamily 1 group I member 2 (Homo sapiens) (UniProt O75469). Kind of test: Human pregnane X receptor (PXR) small molecule agonists, qHTS assay (AID 1346982). Note: nearly all actives have a fitted effect of over 35% in size. Note: potency is the fitted concentration of half-maximal effect. In outline: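 PXR-Luc HepG2 cells (CYP3A4 promoter-driven luciferase) were seeded in medium with 5% charcoal-stripped FBS, left 5 hr at 37 C, then exposed to compounds in DMSO for 24 hr. Luminescence was read after ONE-Glo addition.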

The target of test [8] is Nuclear receptor subfamily 1 group I member 2 (Rattus norvegicus) (UniProt Q9R1A7). Description: Rat pregnane X receptor (rPXR) activation by small molecules, qHTS assay (AID 1346983). Note: nearly all actives have a fitted effect of over 20% in size. Note: potency is the fitted concentration of half-maximal effect. The settings on record: rPXR luciferase reporter cells, One-Glo luminescence, 24 h; max activation: stronger effect = higher value. In outline:
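Cell-based rPXR activation assay: rPXR cells, 2,000 per well, rested 5hr at 37 C, then exposed to compounds in DMSO for 24 hr at 37 C. Luciferase activity read by One-Glo luminescence after 30 min at room temperature.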

Test [9] concerns the target Nuclear receptor subfamily 1 group I member 2 (Homo sapiens) (UniProt O75469). Description: CYP3A4 induction through human pregnane X receptor (PXR) by small molecules, qHTS assay (AID 1346984). Note: nearly all actives have a fitted effect of over 40% in size. Summed up: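 DPX-2 cells (HepG2 co-transfected with PXR and CYP3A4 promoter-luciferase) treated with compounds 24 h at 37C; luciferin-IPA CYP3A4 substrate 3uM final added for 3 h, then One-Glo; luminescence read. qHTS format.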

For test [10] the target is unchanged. Description: Human pregnane X receptor (PXR) activation by small molecules, qHTS assay (AID 1346985). Note: nearly all actives have a fitted effect of over 40% in size. Note: potency is the fitted concentration of half-maximal effect. Summed up:
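DPX-2 cells (HepG2 co-transfected with a PXR response element and a CYP3A4-promoter luciferase construct) were seeded at 2,000 per well, rested 5 hr at 37C, then exposed to DMSO-dissolved compounds for 24 hr. Activation was read as luciferase luminescence.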

The target of test [11] is Cytochrome P450 2D6 (Homo sapiens) (UniProt P10635). Kind of test: Cytochrome P450 Family 2 Subfamily D Member 6 (CYP2D6) small molecule antagonists: luciferase reporter qHTS assay (AID 1671196). Note: series mostly up to about 120 µM; nearly all actives have a fitted effect of over 50% in size. In outline: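 CYP2D6 enzyme–substrate mix was held with compound for 10 min at room temperature, then NADPH regeneration solution was added and the reaction ran 1 h at room temperature. Luciferin product was detected by luminescence after 20 min with detection reagent.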
A general note: Reporter assays use an easily measured gene product as a stand-in for the process of interest.

In test [12] the target is Cytochrome P450 2C9 (Homo sapiens) (UniProt P11712). Description: Cytochrome P450 Family 2 Subfamily C Member 9 (CYP2C9) small molecule antagonists: luciferase reporter qHTS assay (AID 1671198). Note: series mostly up to about 120 µM; nearly all actives have a fitted effect of over 50% in size. In outline: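 P450-Glo proluciferin substrate with CYP2C9 enzyme; 10 min RT preincubation, then NADPH regeneration 1 h at 37C; luciferin detection reagent 20 min RT, luminescence in relative luminescence units.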

Test [13] concerns the target Voltage-gated inwardly rectifying potassium channel KCNH2 (Homo sapiens) (UniProt Q12809). Kind of test: Human Ether-a-go-go-Related Gene (hERG) channel small molecule antagonists: fluorescence cell-based qHTS assay (AID 1671200).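 Note: hERG-expressing U2OS cells given a thallium stimulus after FluxOR II dye loading; series mostly up to about 77 µM; nearly all actives have a fitted effect of over 50% in size.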 Summed up:
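First, 1000 cells per well are seeded and cultured overnight at 37 C. Next, FluxOR II dye is loaded for 1 h at room temperature, protected from light. After 10 more minutes, stimulus is added and fluorescence is read.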
For orientation: The hERG channel carries a current that helps repolarise heart muscle cells.

Test [14] deals with Cytochrome P450 2C19 (Homo sapiens) (UniProt P33261). Kind of test: Cytochrome P450 Family 2 Subfamily C Member 19 (CYP2C19) small molecule antagonists: luciferase reporter qHTS assay (AID 1671197). Note: series mostly up to about 120 µM; nearly all actives have a fitted effect of over 65% in size. Summed up:
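Luminescent readout of CYP2C19 activity: luciferin product detected 20 min after adding detection reagent. Before that, compound and enzyme-substrate mix preincubated 10 min at room temperature; NADPH-regenerating system started a 1 h, 37C reaction. Ketoconazole as positive control.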

Test [15] has as its target Cytochrome P450 1A2 (Homo sapiens) (UniProt P05177). Description: Cytochrome P450 Family 1 Subfamily A Member 2 (CYP1A2) small molecule antagonists: luciferase reporter qHTS assay (AID 1671199). For activity change, negative = inhibition: series mostly up to about 120 µM. Note: nearly all actives have a fitted effect of over 50% in size. Note: potency is the fitted concentration of half-maximal effect. In outline:
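Human CYP1A2 activity measured with a P450-Glo proluciferin substrate; compounds in DMSO preincubated 10 min at room temperature with enzyme-substrate mix, then NADPH regeneration system added for 1 h. Luciferin detection reagent, 20 min, luminescence read.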

Test [16] has as its target Cytochrome P450 3A4 (Homo sapiens) (UniProt P08684). Kind of test: Cytochrome P450 Family 3 Subfamily A Member 4 (CYP3A4) small molecule antagonists: luciferase reporter qHTS assay (AID 1671201). In outline:
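Enzyme and proluciferin substrate are mixed with test chemicals for 10 min, then NADPH regeneration system drives turnover for 1 h at room temperature. A detection reagent halts the reaction; luminescence after 20 min gives relative activity.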
% is set by controls: 0 for no effect and ±100 for the full control effect.

Chain of Cytochrome P450 2D6 (Homo sapiens) (P10635 whole entry, looked up): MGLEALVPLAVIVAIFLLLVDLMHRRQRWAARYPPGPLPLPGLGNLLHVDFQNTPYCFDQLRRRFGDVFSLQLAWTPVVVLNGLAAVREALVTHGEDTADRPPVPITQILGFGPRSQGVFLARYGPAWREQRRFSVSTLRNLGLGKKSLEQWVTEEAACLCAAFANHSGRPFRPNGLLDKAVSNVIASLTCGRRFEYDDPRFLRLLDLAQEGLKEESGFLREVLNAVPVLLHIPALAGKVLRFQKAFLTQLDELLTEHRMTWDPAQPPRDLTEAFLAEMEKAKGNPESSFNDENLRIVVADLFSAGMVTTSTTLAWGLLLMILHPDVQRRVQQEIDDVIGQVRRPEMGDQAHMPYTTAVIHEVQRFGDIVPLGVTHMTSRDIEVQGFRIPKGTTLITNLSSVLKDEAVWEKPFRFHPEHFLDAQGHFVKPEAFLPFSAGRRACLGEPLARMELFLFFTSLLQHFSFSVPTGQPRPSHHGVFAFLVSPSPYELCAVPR
Chain of Voltage-gated inwardly rectifying potassium channel KCNH2 (Homo sapiens) (Q12809 whole entry, looked up): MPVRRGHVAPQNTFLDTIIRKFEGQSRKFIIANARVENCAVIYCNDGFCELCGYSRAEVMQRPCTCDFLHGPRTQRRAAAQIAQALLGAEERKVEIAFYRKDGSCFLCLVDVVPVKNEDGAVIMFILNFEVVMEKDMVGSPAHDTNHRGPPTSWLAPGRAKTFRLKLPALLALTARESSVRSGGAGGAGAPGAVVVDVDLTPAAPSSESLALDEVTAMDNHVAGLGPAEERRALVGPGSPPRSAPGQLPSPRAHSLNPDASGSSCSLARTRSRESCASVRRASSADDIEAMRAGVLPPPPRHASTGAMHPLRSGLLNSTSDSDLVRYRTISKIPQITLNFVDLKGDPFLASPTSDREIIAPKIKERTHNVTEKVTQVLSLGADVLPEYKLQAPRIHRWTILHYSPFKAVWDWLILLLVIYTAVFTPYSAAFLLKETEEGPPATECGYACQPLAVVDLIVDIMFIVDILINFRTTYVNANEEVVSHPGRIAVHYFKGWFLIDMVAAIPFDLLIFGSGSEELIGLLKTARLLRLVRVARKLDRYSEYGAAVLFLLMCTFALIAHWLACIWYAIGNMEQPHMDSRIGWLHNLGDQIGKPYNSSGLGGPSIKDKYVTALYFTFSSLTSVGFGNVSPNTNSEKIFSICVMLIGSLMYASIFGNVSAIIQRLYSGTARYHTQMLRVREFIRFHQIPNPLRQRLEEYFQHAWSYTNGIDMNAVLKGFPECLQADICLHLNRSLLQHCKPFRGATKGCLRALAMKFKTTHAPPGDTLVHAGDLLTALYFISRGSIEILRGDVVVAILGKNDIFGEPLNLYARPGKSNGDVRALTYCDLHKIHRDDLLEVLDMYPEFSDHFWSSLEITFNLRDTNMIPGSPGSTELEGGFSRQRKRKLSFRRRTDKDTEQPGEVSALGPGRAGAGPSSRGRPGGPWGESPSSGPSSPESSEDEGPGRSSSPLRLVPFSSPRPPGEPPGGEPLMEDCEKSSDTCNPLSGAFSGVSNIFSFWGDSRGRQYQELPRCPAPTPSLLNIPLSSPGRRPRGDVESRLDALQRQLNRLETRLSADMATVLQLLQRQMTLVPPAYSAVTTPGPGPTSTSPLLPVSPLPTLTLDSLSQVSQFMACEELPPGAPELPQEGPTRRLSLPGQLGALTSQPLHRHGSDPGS
Chain of Cytochrome P450 3A4 (Homo sapiens) (P08684 whole entry, looked up): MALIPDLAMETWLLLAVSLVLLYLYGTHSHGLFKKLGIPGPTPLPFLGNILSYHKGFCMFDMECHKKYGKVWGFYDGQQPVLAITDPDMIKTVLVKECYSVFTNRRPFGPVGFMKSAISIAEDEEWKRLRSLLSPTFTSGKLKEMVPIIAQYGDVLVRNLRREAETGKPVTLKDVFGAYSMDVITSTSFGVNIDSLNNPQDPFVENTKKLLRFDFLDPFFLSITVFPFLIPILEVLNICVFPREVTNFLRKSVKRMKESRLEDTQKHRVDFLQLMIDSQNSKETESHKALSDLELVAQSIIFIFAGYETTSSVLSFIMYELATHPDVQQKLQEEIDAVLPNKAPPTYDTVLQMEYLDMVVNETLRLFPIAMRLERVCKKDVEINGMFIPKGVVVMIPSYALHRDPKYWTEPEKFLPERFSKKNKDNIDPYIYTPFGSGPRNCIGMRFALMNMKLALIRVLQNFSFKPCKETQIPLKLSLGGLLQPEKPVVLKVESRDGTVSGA
Chain of Nuclear receptor subfamily 1 group I member 2 (Rattus norvegicus) (Q9R1A7 whole entry, looked up): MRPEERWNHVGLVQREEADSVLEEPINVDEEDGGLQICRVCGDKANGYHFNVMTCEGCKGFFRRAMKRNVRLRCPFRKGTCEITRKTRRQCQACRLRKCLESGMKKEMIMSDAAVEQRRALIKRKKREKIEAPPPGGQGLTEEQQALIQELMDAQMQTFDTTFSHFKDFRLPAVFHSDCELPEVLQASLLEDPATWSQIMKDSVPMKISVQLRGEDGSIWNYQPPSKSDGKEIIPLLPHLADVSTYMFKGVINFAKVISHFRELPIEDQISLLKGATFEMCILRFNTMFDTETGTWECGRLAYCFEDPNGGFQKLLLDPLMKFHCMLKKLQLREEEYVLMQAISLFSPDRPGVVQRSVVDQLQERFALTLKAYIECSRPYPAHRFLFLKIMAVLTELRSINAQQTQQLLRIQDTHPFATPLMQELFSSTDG
Chain of Cytochrome P450 1A2 (Homo sapiens) (P05177 whole entry, looked up): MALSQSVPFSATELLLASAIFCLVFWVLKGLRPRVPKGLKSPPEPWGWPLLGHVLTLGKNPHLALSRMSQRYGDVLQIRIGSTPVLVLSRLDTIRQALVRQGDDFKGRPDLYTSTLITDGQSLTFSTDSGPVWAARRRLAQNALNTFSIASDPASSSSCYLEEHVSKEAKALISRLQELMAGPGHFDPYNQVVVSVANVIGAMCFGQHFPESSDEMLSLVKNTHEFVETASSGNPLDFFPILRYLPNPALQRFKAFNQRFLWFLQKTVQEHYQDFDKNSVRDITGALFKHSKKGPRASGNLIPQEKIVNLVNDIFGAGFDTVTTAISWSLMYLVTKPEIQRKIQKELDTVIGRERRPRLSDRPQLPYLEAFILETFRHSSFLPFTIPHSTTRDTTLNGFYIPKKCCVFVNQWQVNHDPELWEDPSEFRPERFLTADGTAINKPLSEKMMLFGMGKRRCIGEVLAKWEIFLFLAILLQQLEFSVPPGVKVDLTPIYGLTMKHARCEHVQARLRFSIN
Chain of Cytochrome P450 2C9 (Homo sapiens) (P11712 whole entry, looked up): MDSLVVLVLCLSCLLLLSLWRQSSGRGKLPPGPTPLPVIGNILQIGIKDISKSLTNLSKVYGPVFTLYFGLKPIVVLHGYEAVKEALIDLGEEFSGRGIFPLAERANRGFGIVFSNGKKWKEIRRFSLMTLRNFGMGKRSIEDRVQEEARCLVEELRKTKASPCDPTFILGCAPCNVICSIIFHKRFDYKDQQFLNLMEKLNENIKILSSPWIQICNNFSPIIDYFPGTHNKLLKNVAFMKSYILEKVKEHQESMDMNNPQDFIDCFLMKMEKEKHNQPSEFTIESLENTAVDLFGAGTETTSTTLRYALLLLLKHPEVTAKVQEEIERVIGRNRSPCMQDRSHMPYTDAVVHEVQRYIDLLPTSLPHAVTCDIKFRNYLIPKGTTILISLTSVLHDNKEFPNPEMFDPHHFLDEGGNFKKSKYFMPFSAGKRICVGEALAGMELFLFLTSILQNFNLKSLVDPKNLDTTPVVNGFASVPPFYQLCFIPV
Chain of Thyrotropin-releasing hormone receptor (Homo sapiens) (P34981 whole entry, looked up): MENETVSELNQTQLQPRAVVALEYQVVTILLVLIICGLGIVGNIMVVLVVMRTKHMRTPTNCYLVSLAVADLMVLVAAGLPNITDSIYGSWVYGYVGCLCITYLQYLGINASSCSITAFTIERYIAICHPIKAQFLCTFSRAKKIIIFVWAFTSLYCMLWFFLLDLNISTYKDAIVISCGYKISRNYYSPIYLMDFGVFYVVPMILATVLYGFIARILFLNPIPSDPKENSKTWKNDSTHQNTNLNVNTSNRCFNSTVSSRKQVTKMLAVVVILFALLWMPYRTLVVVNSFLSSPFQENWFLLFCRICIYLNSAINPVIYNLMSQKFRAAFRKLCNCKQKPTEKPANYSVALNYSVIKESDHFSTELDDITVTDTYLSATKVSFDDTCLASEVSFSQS
Chain of Cytochrome P450 2C19 (Homo sapiens) (P33261 whole entry, looked up): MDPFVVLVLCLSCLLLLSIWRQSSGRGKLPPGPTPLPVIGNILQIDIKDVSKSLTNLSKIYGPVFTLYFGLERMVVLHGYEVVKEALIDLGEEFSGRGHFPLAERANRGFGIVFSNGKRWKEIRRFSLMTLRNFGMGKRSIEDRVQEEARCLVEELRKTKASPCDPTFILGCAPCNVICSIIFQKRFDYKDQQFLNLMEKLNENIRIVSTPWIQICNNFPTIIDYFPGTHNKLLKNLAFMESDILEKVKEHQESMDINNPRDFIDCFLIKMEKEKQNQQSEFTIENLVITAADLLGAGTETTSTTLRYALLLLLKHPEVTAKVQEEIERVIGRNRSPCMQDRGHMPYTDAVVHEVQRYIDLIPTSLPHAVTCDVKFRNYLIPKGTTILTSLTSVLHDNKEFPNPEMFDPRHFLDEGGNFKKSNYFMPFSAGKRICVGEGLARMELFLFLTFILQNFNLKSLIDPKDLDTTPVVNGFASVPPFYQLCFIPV
Chain of Nuclear receptor subfamily 1 group I member 2 (Homo sapiens) (O75469 whole entry, looked up): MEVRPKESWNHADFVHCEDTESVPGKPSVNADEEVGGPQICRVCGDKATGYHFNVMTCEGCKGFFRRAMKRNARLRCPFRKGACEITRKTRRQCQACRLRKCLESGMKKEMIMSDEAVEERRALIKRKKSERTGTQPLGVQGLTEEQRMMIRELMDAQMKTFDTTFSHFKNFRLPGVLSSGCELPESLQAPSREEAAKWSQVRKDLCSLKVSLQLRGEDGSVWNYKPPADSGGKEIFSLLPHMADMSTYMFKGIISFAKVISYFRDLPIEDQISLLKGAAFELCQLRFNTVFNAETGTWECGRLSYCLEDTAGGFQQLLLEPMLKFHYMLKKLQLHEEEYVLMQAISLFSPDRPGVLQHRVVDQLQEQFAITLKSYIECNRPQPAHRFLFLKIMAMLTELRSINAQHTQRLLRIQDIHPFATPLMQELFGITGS

`COc1cc(O)cc(O)c1`: the molecule was classed as inactive in test [1], in test [3], in test [5] and in [6]. The Potency result in [2], in test [4], in test [7], in test [9], in test [10] and in test [11] was “inactive” throughout. Besides, the Potency entry in [12] and in test [13] was “inactive” each time. In addition, the max activation in test [8] was -1.94%.
`CO[Si](CCCNCCC[Si](OC)(OC)OC)(OC)OC`: the result in test [1], in test [3], in [5] and in [6] was inactive. Moreover, the Potency result in [2], in test [4], in test [7], in test [11], in test [14] and in [12] was “inactive” throughout. The Potency result in [15], in test [13] and in test [16] was “inactive” throughout.
Regarding `NCCNC(=O)c1ccc(Cl)cn1`, the molecule was classed as inactive in test [1], in [3], in test [5] and in [6]. The Potency result in test [2], in test [4], in test [7], in [9], in test [10] and in test [14] was “inactive” each time. In addition, the Potency entry in [12], in [13] and in [16] was “inactive” each time.
On to `Nc1nc2c(ncn2CCC(CO)CO)c(=O)[nH]1`, for which the result in [1], in test [3], in [5] and in test [6] was inactive. Besides, the Potency result in test [2], in test [4], in test [7], in test [9], in test [10] and in test [11] was “inactive” in each case. Besides, the Potency entry in test [12], in test [15], in test [13] and in test [16] was “inactive” each time. Also, in [8], the max activation is 3.6%.
Consider `CCCCCCCCCCCCCCC`, for which the molecule was called inactive in [1], in [3], in test [5] and in test [6]. Also, the Potency result in [2], in test [4], in [7], in test [11], in [14] and in test [12] was “inactive” each time. The Potency result in [15] and in [13] was “inactive” throughout.
On to `Cn1ccc2cc3c(cc21)CCN3C(=O)Nc1cccnc1`, for which the activation in test [1] is -0.003% [at 11.8 µM]. For the same molecule, the activity change, negative = cytotoxicity in test [2] was 0% [at 19 µM]; in [4], 5.05% [at 19 µM]; in test [6] it was 1.32% [at 19 µM]. The caspase activation in [3] was 0.602% [at 19 µM]. Moreover, the caspase-3/7 activation in test [5] is -1.75% [at 19 µM]. Moreover, the Potency is 3.66 µM (active) in test [7], 12.6 µM (active) in test [8], 12.6 µM (active) in test [10] and 0.0791 µM (active) in [15]. Further, the Potency entry in [9] was “inactive”. Moreover, the activity change, negative = inhibition in [11] was -16.8% [at 23.6 µM]; in test [13] it was 2.6% [at 15.8 µM].
`COc1cccc(OC)c1`: the outcome in [1], in test [3], in test [5] and in [6] was inactive. Moreover, the Potency entry in test [2], in test [4], in test [7], in test [11], in [14] and in test [12] was “inactive” throughout. The Potency result in test [15], in [13] and in test [16] was “inactive” in each case.
For the molecule `CC(C)[C@H](N)C(=O)OCCOCn1cnc2c(=O)[nH]c(N)nc21`, the molecule was called inactive in [1], in test [3], in test [5] and in [6]. Moreover, the Potency result in [2], in test [4], in test [7], in [9], in [10] and in test [11] was “inactive” throughout. Besides, the Potency entry in test [14], in [12] and in test [15] was “inactive” in each case. Also, in test [8], the max activation is -4.04%.
